From ChEMBL document CHEMBL3988442, “University of Dundee, Small-Polar-MMV Screening Library” (2021)
For some assays here: Entries with a potency or affinity are not part of this list.

Tests used:
Set-up in all cases: scale not given: direction of the effect not stated beside the values
[1] = molecular target: Protein translocase subunit SecA (Escherichia coli (strain K12)) (UniProt P10408); assay: Assay to Identify E. coli SecA ATPase Inhibitors; type: functional; conditions: 30 µM
[2] = molecular target: T1, Ubiquitin-activating enzyme e1, putative (Leishmania donovani (strain BPK282A1)) (UniProt E9BSI1); assay: Leishmania donovani Ubiquitin Activating Enzyme (LdE1); type: functional; conditions: 30 µM
T1 sequence (whole entry): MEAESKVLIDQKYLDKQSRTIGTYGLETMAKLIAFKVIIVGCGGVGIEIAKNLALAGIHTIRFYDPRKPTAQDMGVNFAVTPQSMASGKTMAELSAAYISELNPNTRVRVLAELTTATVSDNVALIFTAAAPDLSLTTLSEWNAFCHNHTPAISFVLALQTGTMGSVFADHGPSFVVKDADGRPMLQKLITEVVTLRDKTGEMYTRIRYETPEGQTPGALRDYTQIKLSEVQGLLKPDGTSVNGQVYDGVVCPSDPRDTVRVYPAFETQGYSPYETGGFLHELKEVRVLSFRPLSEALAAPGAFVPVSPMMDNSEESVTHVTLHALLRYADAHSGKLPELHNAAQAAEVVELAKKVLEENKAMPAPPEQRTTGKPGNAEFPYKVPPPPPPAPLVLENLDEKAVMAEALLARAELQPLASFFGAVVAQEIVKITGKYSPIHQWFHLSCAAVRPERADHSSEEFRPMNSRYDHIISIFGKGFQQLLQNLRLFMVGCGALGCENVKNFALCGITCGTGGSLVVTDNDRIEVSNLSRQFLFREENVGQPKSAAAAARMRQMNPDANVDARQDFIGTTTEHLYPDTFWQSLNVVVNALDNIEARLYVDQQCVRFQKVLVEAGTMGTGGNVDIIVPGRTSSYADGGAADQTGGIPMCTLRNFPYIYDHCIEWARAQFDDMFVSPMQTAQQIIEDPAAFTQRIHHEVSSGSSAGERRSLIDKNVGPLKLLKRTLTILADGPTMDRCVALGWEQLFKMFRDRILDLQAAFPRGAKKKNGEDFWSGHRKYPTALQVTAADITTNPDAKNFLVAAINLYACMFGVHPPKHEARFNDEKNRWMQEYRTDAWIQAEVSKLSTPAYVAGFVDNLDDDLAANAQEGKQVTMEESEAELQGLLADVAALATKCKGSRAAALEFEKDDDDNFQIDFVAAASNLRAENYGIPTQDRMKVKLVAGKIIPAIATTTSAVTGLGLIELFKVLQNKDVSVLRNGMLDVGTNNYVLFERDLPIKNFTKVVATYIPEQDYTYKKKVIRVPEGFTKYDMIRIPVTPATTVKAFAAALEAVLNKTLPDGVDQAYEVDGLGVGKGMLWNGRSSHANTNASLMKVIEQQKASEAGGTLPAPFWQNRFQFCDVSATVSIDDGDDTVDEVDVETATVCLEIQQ

[3] = molecular target: AMP-activated protein kinase, AMPK (Homo sapiens) (UniProt P54646+O43741+P54619+Q9UGJ0+Q9Y478+Q13131+Q9UGI9); assay: AMP-dependent Kinase enzyme assay. An in vitro enzyme assay that detects ADP turnover that is directly proportional to AMPK activity. This uses naive AMPK that is activated during the assay with MK-8722; type: functional; conditions: 30 µM
[4] = molecular target: Sialic acid-binding Ig-like lectin 9 (Homo sapiens) (UniProt Q9Y336); assay: Hs-Siglec9 ALPHAscreen SOP 20170721; conditions: 10 µM
Trypanosoma cruzi = assay: Trypanosoma cruzi phosphomannomutase and mannose-1-phosphate guanylyltransferase assay; type: functional; conditions: 10 µM
[5] = molecular target: T2, Arginase-2, mitochondrial (Homo sapiens) (UniProt P78540); assay: in vitro enzyme assay to detect the production of urea directly proportional to the activity of Arginase II; type: functional; conditions: 33.3 µM; also: in the data most compounds retested in dose-response had high values
T2 sequence (whole entry): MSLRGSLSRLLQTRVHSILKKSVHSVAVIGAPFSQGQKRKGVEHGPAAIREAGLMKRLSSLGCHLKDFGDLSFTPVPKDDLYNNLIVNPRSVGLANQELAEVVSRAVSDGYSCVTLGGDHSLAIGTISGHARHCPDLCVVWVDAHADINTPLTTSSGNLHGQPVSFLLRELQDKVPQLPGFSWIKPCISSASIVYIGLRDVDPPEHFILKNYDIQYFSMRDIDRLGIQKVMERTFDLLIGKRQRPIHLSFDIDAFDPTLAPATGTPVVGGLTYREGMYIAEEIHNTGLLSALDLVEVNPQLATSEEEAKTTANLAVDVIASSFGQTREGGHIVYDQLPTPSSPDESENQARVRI

[6] = molecular target: T3, Proteasome subunit beta (Trypanosoma cruzi) (UniProt O96673); assay: Trypanosoma cruzi proteasome chymotrypsin-like activity (TcProtChymo) assay.; also: in the data most compounds retested in dose-response had high values; type: functional; conditions: 9.37 µM
T3 sequence (whole entry): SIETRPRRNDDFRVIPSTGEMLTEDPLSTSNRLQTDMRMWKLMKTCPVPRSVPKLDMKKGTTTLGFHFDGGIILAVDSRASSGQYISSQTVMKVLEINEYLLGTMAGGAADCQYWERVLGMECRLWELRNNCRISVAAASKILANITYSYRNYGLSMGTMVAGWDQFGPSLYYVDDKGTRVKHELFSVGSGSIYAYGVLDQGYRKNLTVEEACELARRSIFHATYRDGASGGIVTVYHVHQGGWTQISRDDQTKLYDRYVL

Homo sapiens = organism: Homo sapiens; assay: To identify inhibition of the IFN signalling (Jak-Stat) pathway via expression of an eGFP reporter gene under the control of an IFN-stimulated response element (ISRE) containing MxA promoter.; type: functional; conditions: 30 µM
[7] = molecular target: T4, Tyrosyl-tRNA synthetase, putative (Trypanosoma cruzi (strain CL Brener)) (UniProt Q4DSP6); assay: Trypanosoma cruzi tyrosyl tRNA synthetase (TcYRS) _High Tyrosine SOP; type: functional; conditions: 30 µM; also: in the data most compounds retested in dose-response had high values
T4 sequence (whole entry): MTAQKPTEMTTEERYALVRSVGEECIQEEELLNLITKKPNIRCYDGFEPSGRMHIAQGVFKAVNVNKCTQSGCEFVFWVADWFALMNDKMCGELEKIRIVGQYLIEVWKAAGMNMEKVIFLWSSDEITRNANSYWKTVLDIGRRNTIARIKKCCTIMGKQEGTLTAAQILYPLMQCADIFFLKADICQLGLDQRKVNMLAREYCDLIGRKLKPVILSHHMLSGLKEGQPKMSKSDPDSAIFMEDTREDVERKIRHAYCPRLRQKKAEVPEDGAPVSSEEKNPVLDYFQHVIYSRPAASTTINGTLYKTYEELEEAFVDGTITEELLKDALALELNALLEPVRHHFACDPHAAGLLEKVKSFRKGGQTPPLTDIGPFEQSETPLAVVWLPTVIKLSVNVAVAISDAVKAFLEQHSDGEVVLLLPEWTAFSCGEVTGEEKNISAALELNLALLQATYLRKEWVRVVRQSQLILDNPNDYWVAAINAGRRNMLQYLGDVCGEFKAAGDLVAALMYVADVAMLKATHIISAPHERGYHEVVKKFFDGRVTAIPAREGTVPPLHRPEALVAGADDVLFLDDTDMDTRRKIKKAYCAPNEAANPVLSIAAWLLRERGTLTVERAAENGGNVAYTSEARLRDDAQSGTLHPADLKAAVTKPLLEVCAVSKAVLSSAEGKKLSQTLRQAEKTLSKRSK

[8] = molecular target: T4, Tyrosyl-tRNA synthetase, putative (Trypanosoma cruzi (strain CL Brener)); assay: Trypanosoma cruzi tyrosyl tRNA synthetase (TcYRS) SOP; type: functional; conditions: 30 µM
[9] = molecular target: Chromo domain-containing protein 1 (Saccharomyces cerevisiae (strain ATCC 204508 / S288c) (Baker's yeast)) (UniProt P32657); assay: ScCHD-1 Enzyme Inhibition Assay; type: functional; conditions: 30 µM; also: in the data most compounds retested in dose-response had high values
Sequence of Chromo domain-containing protein 1 (Saccharomyces cerevisiae (strain ATCC 204508 / S288c) (Baker's yeast)) (P32657 whole entry, the tested form may be a part): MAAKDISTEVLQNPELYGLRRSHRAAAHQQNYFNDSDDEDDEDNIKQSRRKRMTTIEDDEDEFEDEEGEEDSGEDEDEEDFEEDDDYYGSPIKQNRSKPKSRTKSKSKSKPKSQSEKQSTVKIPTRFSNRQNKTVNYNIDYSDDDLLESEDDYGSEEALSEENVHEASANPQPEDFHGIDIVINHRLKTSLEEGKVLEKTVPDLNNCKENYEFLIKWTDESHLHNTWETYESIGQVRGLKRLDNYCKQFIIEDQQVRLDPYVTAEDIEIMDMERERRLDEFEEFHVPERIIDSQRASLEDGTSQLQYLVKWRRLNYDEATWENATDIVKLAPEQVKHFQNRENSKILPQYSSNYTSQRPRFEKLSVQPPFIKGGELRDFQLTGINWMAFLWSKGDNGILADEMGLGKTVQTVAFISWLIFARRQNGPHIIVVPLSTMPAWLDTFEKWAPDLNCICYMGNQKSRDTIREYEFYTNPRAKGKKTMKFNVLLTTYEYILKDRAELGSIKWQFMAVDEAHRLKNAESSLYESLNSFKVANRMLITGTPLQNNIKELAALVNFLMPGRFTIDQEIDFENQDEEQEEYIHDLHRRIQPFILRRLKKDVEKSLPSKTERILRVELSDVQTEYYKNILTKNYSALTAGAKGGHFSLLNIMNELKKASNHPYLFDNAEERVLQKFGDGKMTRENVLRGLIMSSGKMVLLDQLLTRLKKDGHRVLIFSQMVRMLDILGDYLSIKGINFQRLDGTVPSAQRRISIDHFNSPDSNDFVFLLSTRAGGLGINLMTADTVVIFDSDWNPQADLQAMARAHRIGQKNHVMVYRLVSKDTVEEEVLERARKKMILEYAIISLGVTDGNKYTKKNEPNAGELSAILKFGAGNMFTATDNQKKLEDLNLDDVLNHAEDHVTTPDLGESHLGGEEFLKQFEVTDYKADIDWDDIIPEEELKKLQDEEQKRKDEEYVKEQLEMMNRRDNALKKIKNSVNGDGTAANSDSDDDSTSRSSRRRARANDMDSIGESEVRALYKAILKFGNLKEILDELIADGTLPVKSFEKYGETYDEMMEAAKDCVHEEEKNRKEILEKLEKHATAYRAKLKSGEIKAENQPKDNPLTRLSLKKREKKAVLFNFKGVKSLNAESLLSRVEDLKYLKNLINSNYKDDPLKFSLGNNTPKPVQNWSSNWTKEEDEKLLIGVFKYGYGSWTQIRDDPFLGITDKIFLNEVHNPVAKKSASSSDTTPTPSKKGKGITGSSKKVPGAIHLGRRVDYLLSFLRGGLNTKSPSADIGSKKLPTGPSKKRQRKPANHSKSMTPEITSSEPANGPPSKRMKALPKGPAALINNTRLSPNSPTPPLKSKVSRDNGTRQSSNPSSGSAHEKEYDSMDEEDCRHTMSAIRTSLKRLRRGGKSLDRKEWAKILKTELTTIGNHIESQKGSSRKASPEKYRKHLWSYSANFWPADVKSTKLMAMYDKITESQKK

Sequence of Sialic acid-binding Ig-like lectin 9 (Homo sapiens) (Q9Y336 whole entry): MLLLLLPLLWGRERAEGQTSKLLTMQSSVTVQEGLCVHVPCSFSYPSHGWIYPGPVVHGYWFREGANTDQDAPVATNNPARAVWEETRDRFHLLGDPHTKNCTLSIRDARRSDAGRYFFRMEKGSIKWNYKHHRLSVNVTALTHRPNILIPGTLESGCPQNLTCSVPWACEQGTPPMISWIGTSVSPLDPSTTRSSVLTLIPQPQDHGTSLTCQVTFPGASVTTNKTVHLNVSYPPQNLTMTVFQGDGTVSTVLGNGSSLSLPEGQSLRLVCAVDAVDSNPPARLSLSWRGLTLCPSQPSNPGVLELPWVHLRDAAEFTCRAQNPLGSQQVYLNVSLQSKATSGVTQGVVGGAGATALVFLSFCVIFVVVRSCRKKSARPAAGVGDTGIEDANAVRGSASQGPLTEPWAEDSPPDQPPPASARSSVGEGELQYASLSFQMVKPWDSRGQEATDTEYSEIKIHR
Sequence of Protein translocase subunit SecA (Escherichia coli (strain K12)) (P10408 whole entry): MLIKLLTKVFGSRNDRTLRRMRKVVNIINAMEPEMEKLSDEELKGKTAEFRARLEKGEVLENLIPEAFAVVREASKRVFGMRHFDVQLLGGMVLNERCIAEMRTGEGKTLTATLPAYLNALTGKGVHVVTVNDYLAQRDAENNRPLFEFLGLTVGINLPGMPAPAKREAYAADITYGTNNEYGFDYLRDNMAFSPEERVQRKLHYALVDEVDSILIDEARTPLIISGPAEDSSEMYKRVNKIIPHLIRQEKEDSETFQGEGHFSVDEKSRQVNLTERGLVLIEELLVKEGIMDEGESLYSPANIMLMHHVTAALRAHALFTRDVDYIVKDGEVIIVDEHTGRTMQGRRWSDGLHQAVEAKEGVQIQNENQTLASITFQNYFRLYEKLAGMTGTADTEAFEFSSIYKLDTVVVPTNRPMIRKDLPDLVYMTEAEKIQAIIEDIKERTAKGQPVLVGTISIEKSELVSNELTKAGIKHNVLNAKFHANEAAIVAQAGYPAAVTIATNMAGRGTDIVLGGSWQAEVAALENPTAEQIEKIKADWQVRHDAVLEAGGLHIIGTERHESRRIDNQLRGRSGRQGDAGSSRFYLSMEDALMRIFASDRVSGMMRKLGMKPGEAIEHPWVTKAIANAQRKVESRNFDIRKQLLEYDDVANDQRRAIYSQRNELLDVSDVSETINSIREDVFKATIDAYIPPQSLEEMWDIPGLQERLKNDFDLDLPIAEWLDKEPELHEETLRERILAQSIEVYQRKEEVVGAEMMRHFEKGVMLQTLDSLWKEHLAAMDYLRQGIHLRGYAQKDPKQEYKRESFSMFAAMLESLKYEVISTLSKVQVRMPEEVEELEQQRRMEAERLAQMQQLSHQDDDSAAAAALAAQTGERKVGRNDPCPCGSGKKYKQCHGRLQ

Row | SMILES | Percent Effect [1] [%] | Percent Effect [2] [%] | Percent Effect [3] [%] | Percent Effect [4] [%] | Percent Effect (Trypanosoma cruzi) [%] | Percent Effect [5] [%] | Percent Effect [6] [%] | Percent Effect (Homo sapiens) [%] | Percent Effect [7] [%] | Percent Effect [8] [%] | Percent Effect [9] [%]
1 | Cc1nc(CN2CCOC(Cn3cncn3)C2)nc2ccccc12 (centres undefined) | -1.64 | -2.6 | 3.13 | 0.385 | 3.04 | -1.05 | 9.62 | -20.1 | 5.71 | 0 | -15.8
2 | O=C(c1ccn[nH]1)N1CCCC(n2cncn2)C1 (centres undefined) | -7.58 | 11.4 | -2.36 | 4.37 | -0.718 | 0.645 | 12.9 | 6.04 | 2.08 | 15.2 | -14.9
3 | CCOc1ncccc1C(=O)N1CCCCC1c1nccs1 (centres undefined) | -4.08 | 2.7 | -17.5 | 15.7 | 2.55 | -7.62 | -2.7 | 10.1 | 4.43 | 11.1 | -9.25
4 | CCNC(=O)[C@@H]1C[C@H](NC(=O)c2cncnc2C)CN1CCCSC | -2.84 | 5.48 | -7.63 | 3.4 | 3.17 | -3.59 | 9.68 | -11.3 | 4.17 | 13.6 | -0.349
